UHRF1 binding – UHRF1 methylated DNA binding inhibitors, primary screen, counter-screen for MBD2 inhibitor project, biochemical, TR-FRET, human UHRF1, single concentration | E3 ubiquitin-protein ligase UHRF1 (Homo sapiens), Q96T88 | UHRF1 binding to methylated oligo | inhibition, % at 4.4 µM | 370,000 compounds, 0.75% hits | AID 687016, 2013; in the data active = inhibition above about 21%;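 note: UHRF1 SRA domain binding a hemimethylated CpG hairpin DNA probe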
Target sequence (Q96T88 whole entry, looked up, the tested form may be a part): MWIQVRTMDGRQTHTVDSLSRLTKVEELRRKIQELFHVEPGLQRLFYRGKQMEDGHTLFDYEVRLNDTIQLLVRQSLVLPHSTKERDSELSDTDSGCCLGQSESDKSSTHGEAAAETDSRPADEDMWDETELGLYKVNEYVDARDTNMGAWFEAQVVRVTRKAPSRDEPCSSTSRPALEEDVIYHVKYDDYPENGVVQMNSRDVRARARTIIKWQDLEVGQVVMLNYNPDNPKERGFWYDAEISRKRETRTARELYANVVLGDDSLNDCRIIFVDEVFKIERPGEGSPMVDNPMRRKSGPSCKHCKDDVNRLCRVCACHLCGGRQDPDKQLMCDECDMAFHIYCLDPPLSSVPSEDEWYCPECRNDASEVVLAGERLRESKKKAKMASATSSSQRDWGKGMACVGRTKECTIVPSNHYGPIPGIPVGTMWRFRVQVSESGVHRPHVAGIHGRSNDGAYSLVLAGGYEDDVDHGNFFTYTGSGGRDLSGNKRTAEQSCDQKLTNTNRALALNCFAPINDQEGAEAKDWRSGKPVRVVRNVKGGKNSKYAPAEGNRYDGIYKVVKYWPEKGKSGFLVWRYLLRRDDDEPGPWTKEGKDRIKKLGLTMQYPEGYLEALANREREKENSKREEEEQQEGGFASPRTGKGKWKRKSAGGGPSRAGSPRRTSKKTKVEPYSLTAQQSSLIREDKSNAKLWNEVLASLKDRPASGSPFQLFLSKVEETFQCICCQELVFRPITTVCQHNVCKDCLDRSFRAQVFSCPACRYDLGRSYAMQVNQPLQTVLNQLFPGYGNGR
CASP6 VEID inh – human caspase-6 inhibitors, primary screen, biochemical, VEID-R110 fluorescence, single point, set 2. inhibition, % at 12.5 µM. 350,000 compounds, 0.53% hits. AID 686996, 2013. purified caspase-6, Z-VEID-R110 cleavage fluorescence. P55212;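 active = mean inhibition across replicates at least about 35%, with every replicate also reaching that limit, limit read from the data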
LEDGF integ inh – blockers of LEDGF/p75-dependent integrase strand transfer – biochemical, TR-FRET, high throughput, primary screen. HIV-1 integrase (with human LEDGF/p75). TR-FRET IN-LEDGF/p75 DNA integration, Eu/Cy5. inhibition, % at 3.7 µM. 370,000 compounds, 0.64% hits. AID 743269, 2014;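 active = inhibition above the screen-wide mean plus 3 SD, cut at about 13% in these data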;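 note: signal is the Cy5 over europium emission ratio at 671 and 618 nm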
MBD2 DNA inh – inhibitors of MBD2 binding to methylated DNA, primary screen, biochemical, TR-FRET, DNA-binding domain, human; Methyl-CpG-binding domain protein 2 (Homo sapiens), Q9UBB5; MBD2 binding to methylated oligonucleotide; inhibition, % at 4.4 µM; 370,000 compounds, 0.31% hits; in the data active = inhibition above about 13%
IN multimer up – HIV-1 IN multimer formation enhancers, counter-screen for LEDGF/p75 integration inhibitor project, biochemical, TR-FRET; 2,000 compounds, 17% hits; activation, % at 7.7 µM; shares compounds with LEDGF integ inh; TR-FRET HIV-1 integrase multimerization; in the data active = activation above about 8.9%
TRFRET interf – TR-FRET optical interference artefacts, confirmation, artefact control for LEDGF/p75-dependent integration inhibitor project, biochemical, HIV-1 IN multimerization. shares compounds with LEDGF integ inh. TR-FRET optical interference counterscreen. inhibition, % at 7.7 µM. 2,000 tested, under 10 active;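 active = inhibition above the mean over all tested compounds plus 3 SD, which no compound reached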
IN-LEDGF confirm – inhibitors of HIV-1 IN-LEDGF/p75 DNA integration, confirmation, biochemical, TR-FRET; shares compounds with LEDGF integ inh; TR-FRET LEDGF/p75-dependent HIV-1 integration; inhibition, % at 3.7 µM; 2,000 compounds, 36% hits; AID 1053136, 2014; in the data active = inhibition above about 14%
A number is an active result; – = inactive; · = no result given. A selection: hits, their analogues and other compounds. The true share with any hit is near 1.4%.

SMILES | UHRF1 binding | CASP6 VEID inh | LEDGF integ inh | MBD2 DNA inh | IN multimer up | TRFRET interf | IN-LEDGF confirm
COc1ccccc1C(=O)COC(=O)c1cnc(C)cn1 | – | – | – | – | · | · | ·
COC(=O)[C@]1(C)N[C@H](CN(C)S(=O)(=O)c2ccc(OC(F)(F)F)cc2)[C@@H]2C(=O)N(Cc3ccccc3)C(=O)[C@@H]21 | – | – | 15 | – | – | – | –
O=C(C[C@H]1CC[C@H](NC(=O)c2ccc3c(c2)OCO3)[C@@H](CO)O1)NC1Cc2ccccc2C1 | · | – | · | · | · | · | ·
Cc1ccc(CN2CCC(CO)(CC3CCCCO3)CC2)o1 (configuration not stated) | – | – | – | – | · | · | ·
CN(C)c1ccc2c(c1)[C@H]1C[C@@H](CC(=O)NCc3cccc(F)c3)O[C@@H](CO)[C@H]1O2 | · | – | · | · | · | · | ·
CN(C(=S)Nc1ccc(Oc2ccccc2)cc1)c1ccc(O)cc1 | – | · | – | – | · | · | ·
COc1ccc(C(O)c2nccc3cc(OC)c(OC)cc23)cc1OC (configuration not stated) | – | – | 29 | – | – | – | –
N#CCC1(O)C(=O)N(Cc2ccccc2)c2ccccc21 (configuration not stated) | – | – | 76.1 | – | – | – | –
Cc1noc(C)c1S(=O)(=O)Nc1ccc2c(c1)C(=O)N([C@H](C)CO)C[C@@H](C)[C@H](CN(C)Cc1ccc(Cl)c(Cl)c1)O2 | · | – | · | · | · | · | ·
CCOC(=O)c1ccc(CC(=O)c2ccc(O)c(O)c2O)o1 | 23.7 | – | 73.9 | – | – | – | 58.3
Cc1cccc(NC(=O)CN2C(=O)N/C(=C/c3ccc(C)s3)C2=O)c1 | – | · | – | – | · | · | ·
O=S(=O)(Nc1ccc(O)c2ccccc12)c1cccs1 | – | 53 | 26 | – | – | – | –
CCC1CCc2sc(C(=O)NCC(c3ccc(OC)cc3)N3CCOCC3)cc2C1 (configuration not stated) | – | – | 61.6 | – | – | – | –
CSc1nnc(CNS(=O)(=O)c2ccc(F)cc2)n1C | – | – | – | – | · | · | ·
COC(=O)C[C@H]1CC[C@@H]2[C@H](COC[C@@H](O)CN2CCC(F)(F)F)O1 | · | – | · | · | · | · | ·
CN(C)CCNc1ccc2nnn3c4ccc(O)cc4c(=O)c1c23 | – | – | – | – | · | · | ·
Cc1c(N2C(=O)/C(=C\c3ccccc3O)SC2=S)c(=O)n(-c2ccccc2)n1C | – | – | – | – | · | · | ·
CCC(=O)N1[C@@H]2CN(C(=O)c3cccc(OC)c3)c3ccccc3[C@@H]2[C@@H]1CO | · | – | · | · | · | · | ·
COCCn1nnnc1C(c1ccccc1OC)N1CCc2ccccc2C1 (configuration not stated) | – | · | 33 | – | – | – | –
Cc1ccc(C(C(=O)NC(C)(C)C)N(CC2CCCO2)C(=O)CCC(=O)Nc2ccccn2)cc1 (configuration not stated) | – | – | – | – | · | · | ·
CO[C@@H]1CN(C)C(=O)c2ccc(NS(C)(=O)=O)cc2OC[C@@H](C)N(C(=O)C2CC2)C[C@@H]1C | · | – | · | · | · | · | ·
CC(C)NC(=O)N(C)C[C@@H]1OCCCC[C@@H](C)Oc2ccc(NS(=O)(=O)c3ccc(Cl)cc3)cc2C(=O)N([C@@H](C)CO)C[C@H]1C | · | – | · | · | · | · | ·
COc1cc(CN2CC3(CCN(C(=O)c4cccnc4)CC3)c3c([nH]c4cc(OC)ccc34)[C@@H]2CO)cc(OC)c1 | · | – | · | · | · | · | ·
CCn1ncc(NC(=S)Nc2ccc(OC)c(OC)c2)c1C(N)=O | – | – | 14.0 | – | – | – | –
CCc1nnc(N/N=C/c2ccc(O)c(OC)c2)n1N | – | – | 55 | – | – | – | –
SMILES | UHRF1 binding | CASP6 VEID inh | LEDGF integ inh | MBD2 DNA inh | IN multimer up | TRFRET interf | IN-LEDGF confirm
CC1=C(n2nnc([N+](=O)[O-])n2)C(c2cccnc2)C(C#N)=C(N)O1 (configuration not stated) | – | · | 30 | – | – | – | –
O=C1C(=Cc2ccco2)C(=O)c2ccccc21 | – | · | 14 | – | – | – | –
O=C1C(=Cc2cccc(O)c2O)SC(=S)N1CCCN1CCOCC1 | – | – | 24.5 | – | 18.4 | – | –
Cc1ccc(C2CC(=O)N3CN(c4ccc(Br)cc4)CSC3=C2C#N)o1 (configuration not stated) | 41.3 | · | 42.8 | – | – | – | 39.8
COc1ccc(S(=O)(=O)N(CC(=O)Nc2ccc(S(=O)(=O)N3CCOCC3)cc2)c2ccccc2)cc1 | – | · | 20.3 | – | – | – | –
CNC(=O)C[C@H]1CC[C@@H]2[C@@H](COc3ccc(NS(=O)(=O)c4cccc(F)c4)cc3C(=O)N2C)O1 | · | – | · | · | · | · | ·
NC1=C(Br)C(=O)c2ncccc2C1=O | – | 99.6 | 28.8 | – | – | – | 73.2
CCCCCCCCCCCCN1CCSCCS1(=O)=O | – | – | 21.6 | – | – | – | –
CCNC(=O)C[C@H]1CC[C@H]2[C@H](COc3ccc(NC(=O)c4ccc(C(F)(F)F)cc4)cc3C(=O)N2C)O1 | · | – | · | · | · | · | ·
COc1cccc(-c2ccc3c(c2)O[C@@H](CN(C)C)[C@@H](C)CN([C@@H](C)CO)S3(=O)=O)c1 | · | – | · | · | · | · | ·
CN(C)C(=O)C[C@H]1CC[C@@H]2[C@H](COC[C@@H](O)CN2CC2CC2)O1 | · | – | · | · | · | · | ·
CCCCn1c(=O)[nH]c2nc3cc(N)ccc3nc2c1=O | – | – | 17 | – | – | – | –
Cn1c(SCC(=O)N2CCOCC2)nnc1-c1cnccn1 | – | · | 20.4 | – | – | – | –
Cc1ccc(OCC(=O)Nc2ccc(F)cc2)cc1C | – | – | 20.2 | – | – | – | –
O=C(C[C@H]1CC[C@@H]2[C@H](COC[C@@H](O)CN2C(=O)c2cnccn2)O1)NCc1ccccc1 | · | – | · | · | · | · | ·
CC(=O)Nc1ccc(OCc2cn(CC(=O)c3ccc(O)cc3)nn2)cc1 | – | · | 15 | – | – | – | –
Cc1ccccc1S(=O)(=O)N1C[C@H](O)COC[C@@H]2O[C@@H](CC(=O)O)CC[C@H]21 | · | – | · | · | · | · | ·
